The campaign covered roughly 69,000 compounds. About 8,600 (12%) showed an effect of 50% or more. Shown is part of a subset that was picked to be rich in strong results.

The test system of the test is Plasmodium berghei. Nature of the test: Screen against P. berghei liver stage (PbLuc), transformed with Luciferase, at 10uM. The settings on record: tested at 10 uM. The class given is functional, HepG2.
For the molecule `COc1cccnc1-c1ccc(F)c2c1OC(CN)C2` (stereo not drawn), the INHIBITION was -66.7%.
With `Cc1noc(C)c1C1CCCN1C(=O)c1cn2ccsc2n1` (stereo not drawn), the INHIBITION was 12.9%.
For the molecule `CC(=O)N1CCCN(Cc2ccon2)c2ccccc21`, the INHIBITION is 32.3%.
As for `COc1ccc(C(C)N2CCC(CNC(C)=O)CC2)cc1Cl` (stereo not drawn), the figure is 70.3%; as for `CC1CCCCN1Cc1nc(Cc2ccccc2)no1` (stereo not drawn), 20.2%; as for `Cc1cc(C)n(CC2CN(CC(=O)Nc3ccncc3)CCO2)n1` (stereo not drawn), 44.3%.
As for `Cc1noc(C)c1CN1CCOC2(CCCN(c3ccccn3)C2)C1` (stereo not drawn), the figure is 20.9%; as for `COCCOCCC(=O)N1CCC(c2ccccc2C)C1` (stereo not drawn), 55.2%; as for `Cn1ccc(C(=O)N2CCCC(c3cc(O)n(C)n3)C2)n1` (stereo not drawn), 36.4%.
Under `CC(C)n1cnnc1CNC(=O)c1cnn(Cc2ccccc2)c1` stands -24.4%.
As for `COc1ccc(Cc2cccc(C3CCN(C)CC3)n2)cc1`, the INHIBITION worked out at 43.8%.
Regarding `O=C(Cc1n[nH]c2ccccc12)N1CCC(Nc2cccnn2)CC1`, the INHIBITION is 49.3%.
Under `CCCS(=O)(=O)N1C[C@@H](c2ccccc2)[C@@]2(CCNC2=O)C1` stands 53.9%; under `NCC1Cc2cc(-c3cncc(C(=O)N4CCCCC4)n3)cc(F)c2O1` (stereo not drawn), 18.3%; under `COCCN1C(=O)CCC12CCCN(C(=O)NC(C)C)CC2` (stereo not drawn), 18.6%.
Under `Cc1cc(C)n(C2CN(CC(=O)N(C)Cc3ccco3)C2)n1` stands 39.7%; under `Cc1nc(C2CCCN2C(=O)Cc2ccc(F)cc2)ncc1C(N)=O` (stereo not drawn), 19.6%.
As for `Cc1noc(C)c1CN1C(=O)[C@@H]2CC[C@H]1CN(Cc1ccc(Cl)cc1)C2`, the figure is -48.1%; as for `Cn1nccc1C1CCN(Cc2ccn(-c3ccccc3)n2)CC1`, 74.2%.
With `CN(c1ccc(CNc2c(Cl)cccc2C#N)cc1)S(C)(=O)=O`, the INHIBITION is listed as 36.9%.
As for `CCSc1cc(C(=O)NCc2ccc(C(=O)NC)cc2)ccn1`, the figure is 76.5%.
Under `Cn1nccc1-c1ncc2c(c1C(=O)O)CCN(Cc1cccnc1)C2` stands 13.7%; under `Cc1cc(C2CCCN2Cc2ccc(C(=O)Nc3nccs3)cc2)on1` (stereo not drawn), 7.97%.
Under `CN(C)CCOCC1CN(Cc2ccsc2)Cc2ccnn2C1` (stereo not drawn) stands 11.4%; under `CO[C@H]1CC[C@H]2[C@H]1OCCN2Cc1ccc(F)c(F)c1`, 22.4%; under `CO[C@H]1CN(Cc2ccccc2F)C[C@@]12CCCO2`, 5.56%.
As to `Cc1nc(COC[C@H]2CC[C@H]3NCC[C@H]3O2)cs1`, the INHIBITION is reported as 51.2%.
As for `CO[C@H]1CN(S(=O)(=O)c2ccc(C)cc2)C[C@@]12CCCO2`, the figure is 16.5%; as for `COCCNC(=O)c1cc(COc2cncc(Cl)c2)on1`, 25.8%.
As for `COC(=O)c1ccc(N2CCC(c3ccccc3)CC2)nn1`, the figure is -18.5%.
Under `Oc1cc(C2CCCCN2Cc2cccs2)nc(-c2ccccn2)n1` (stereo not drawn) stands 86.3%.
On to `CC(C)COCCC(=O)Nc1ccc2oc(=O)n(CCN(C)C)c2c1`, for which the INHIBITION amounted to -3.08%.
Under `CC(CN1CCOCC1)NCC1CCN(c2cnn(C)c(=O)c2)CC1` (stereo not drawn) stands 33.5%; under `Cc1cc(C)n(C2CCCN(C(=O)c3csc(C4CC4)n3)C2)n1` (stereo not drawn), 34.7%; under `O=C(NCc1cccnc1)N1CCc2ncnc(NC3CC3)c2CC1`, 4.98%.
Take `CCOC(=O)N1CCN(C(=O)c2sc(-c3ccc(F)cc3)nc2C)CC1`: the INHIBITION turned out to be 18.8%.
For `Cc1nccn1CCCNc1ncccc1C#N`, the INHIBITION turned out to be 18.4%.
Under `Cc1cc(F)ccc1N1CCCC(Nc2nccn3cnnc23)C1=O` (stereo not drawn) stands 25.4%.
Under `Cc1ncsc1C(=O)NC1CCN(CCC(=O)Nc2ccccc2)CC1` stands -5.07%; under `CSCC[C@@H](CO)Nc1ccc(-c2nc(-c3ccccc3F)no2)cn1`, 76.8%; under `Cc1cnc(N2CCC3(CCC(C(=O)NC(C)C)C3)CC2)nc1` (stereo not drawn), 11.3%.
As for `CC(c1nc(C(C)(C)C)no1)N1CCN(c2ccc(C#N)cn2)CC1` (stereo not drawn), the figure is 23.9%; as for `Cc1cnc(C(=O)NCc2ccc3c(c2)CCCN3C)cn1`, 19.6%.
Take `CC1CCc2nn(CCNC(=O)c3ccco3)c(=O)cc2C1` (stereo not drawn): the INHIBITION is listed as -16.9%.
As for `CC(C)(C)CC1CCCN1Cc1nc(-c2ccco2)no1` (stereo not drawn), the figure is 76.2%; as for `COc1ccc(CN2CCO[C@H]3CN(C4CCCC4)CC[C@H]3C2=O)cc1`, 27.7%; as for `CNc1nc(CNC(=O)Nc2ccccc2OC(C)C)cs1`, 32.3%.
Under `COc1ccc(S(=O)(=O)N[C@H]2CN(C(C)=O)C[C@@H]2C(C)C)cc1F` stands 17.7%; under `CS(=O)(=O)c1ccc(-c2cc(C3CC3)c(C#N)c(N)n2)cc1`, -21.2%.
As for `CCN(Cc1cccc(-c2ccncc2)c1)S(N)(=O)=O`, the figure is 11.7%; as for `CN(Cc1ccco1)C(=O)CN1CCOC(Cn2cccn2)C1` (stereo not drawn), -53.5%; as for `O=C1[C@H]2CN(c3ncc(F)cn3)C[C@H]2CN1CC1CC1`, 42.6%.
With `CCN(Cc1ccoc1)C(=O)NC1CCN(CC=C(C)C)CC1`, the INHIBITION was 57.2%.

The values are drawn from ChEMBL document CHEMBL4513216, “Probing the Open Global Health Chemical Diversity Library for Multistage-Active Starting Points for Next-Generation Antimalarials” (ACS Infect Dis, 2020).
